Screening results: PubChem, National Center for Advancing Translational Sciences (NCATS)
Rows were chosen to be rich in hits. Some 18% of all compounds tested hit in one or more screens of this group.
TDP1 inh: blocks human tyrosyl-DNA phosphodiesterase 1; recombinant TDP1, AlphaScreen DNA substrate cleavage; AID 485290; Potency, µM (doses to about 130 µM), actives largely listed as inhibitors; 0.28% of 350,000 active; further: nearly all actives have a fitted effect of over 40% in size
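Signal: AlphaScreen proximity between streptavidin donor and anti-FITC acceptor beads on intact substrate. Reaction: Tdp1 1 nM, substrate 15 nM final, 5 min RT after 15 min compound preincubation.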
TDP1 cell noCPT: qHTS for Inhibitors of human tyrosyl-DNA phosphodiesterase 1 (TDP1): qHTS in cells in absence of CPT. Potency, µM (series often up to 46.2 µM), hits mostly inhibitors. AID 686978, 2013. 15% of 420,000 active. DT40 Tdp1-/- hTDP1 cells, no CPT, ATP luminescence, 48 h; further: nearly all actives have a fitted effect of over 55% in size
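Readout: luminescence from CellTiter-Glo after 30 min in the dark at RT. Cells: DT40 Tdp1-/- with stable hTDP1, 400/well. Exposure: compounds alone, ≥48 hr, 37 °C.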
TDP1 cell CPT: growth inhibition of DT40 Tdp1-/-;hTDP1 cells with camptothecin (screen for TDP1 inhibitors). Potency, µM (series often up to 46.2 µM), hits mostly inhibitors. chicken DT40 Tdp1-/-;hTDP1 cells + 20 nM CPT, ATP luminescence, 48 h. 12% of 420,000 active; further: nearly all actives have a fitted effect of over 55% in size
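Chicken DT40 Tdp1-/- cells stably complemented with human TDP1 were seeded at 400 cells/well in medium containing 20 nM camptothecin, exposed to pin-transferred compounds, and grown at 37 °C for at least 48 hr. Viability was read as ATP luminescence.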
Six1-Eya2 blk: blocks human Six1 binding to Eya2 | activity change, % (concentration not given with the values) | AlphaScreen GST-Six1/His-Eya2 binding, biochemical; stronger effect = lower value | 0.56% of 360,000 active | Q15475+O00167; in the data active means activity change below about -65%; inconclusive means mostly about -30% to -63%
Target sequence (O00167 whole entry, looked up): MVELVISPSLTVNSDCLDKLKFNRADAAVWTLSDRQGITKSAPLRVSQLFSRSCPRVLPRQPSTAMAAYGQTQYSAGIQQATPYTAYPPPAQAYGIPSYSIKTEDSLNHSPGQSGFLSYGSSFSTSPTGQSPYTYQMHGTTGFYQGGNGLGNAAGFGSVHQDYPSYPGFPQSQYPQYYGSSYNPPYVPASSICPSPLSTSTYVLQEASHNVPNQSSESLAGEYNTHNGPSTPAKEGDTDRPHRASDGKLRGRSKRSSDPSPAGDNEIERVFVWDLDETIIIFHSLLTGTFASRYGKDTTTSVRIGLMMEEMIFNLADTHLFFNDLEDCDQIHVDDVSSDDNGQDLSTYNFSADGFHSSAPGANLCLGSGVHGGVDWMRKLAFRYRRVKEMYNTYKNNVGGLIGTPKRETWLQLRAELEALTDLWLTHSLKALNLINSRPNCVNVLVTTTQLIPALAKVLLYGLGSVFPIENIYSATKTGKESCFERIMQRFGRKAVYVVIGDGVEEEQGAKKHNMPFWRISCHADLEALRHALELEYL
Target sequence (Q15475 whole entry, looked up): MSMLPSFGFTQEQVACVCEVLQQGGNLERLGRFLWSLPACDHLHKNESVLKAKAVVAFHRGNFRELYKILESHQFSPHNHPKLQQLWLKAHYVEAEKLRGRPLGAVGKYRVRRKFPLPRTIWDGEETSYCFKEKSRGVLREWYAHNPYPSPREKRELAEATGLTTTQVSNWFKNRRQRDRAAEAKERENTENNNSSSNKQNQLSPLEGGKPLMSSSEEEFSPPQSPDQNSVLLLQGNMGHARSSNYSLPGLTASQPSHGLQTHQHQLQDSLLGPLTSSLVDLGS
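GST-Six1 + His-Eya2 (5X stock: 250/500 nM); Tris pH 8.0, 300 mM NaCl, 0.05% BSA, 0.02% Tween 20; GSH donor/Ni acceptor beads; 1 h 37 °C dark; AlphaScreen readout.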
CtBP-E1A blk: CtBP/E1A binding inhibition | AlphaScreen GST-E1A/His-CtBP binding, 1536-well; stronger effect = lower value | activity change, % (concentration not given with the values) | 0.49% of 340,000 active | AID 651724; in the data active means activity change below about -65%; inconclusive means mostly about -30% to -63%
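AlphaScreen with 125 nM GST-E1A and 125 nM His-CtBP (5X stocks) in Tris pH 8.0, 300 mM NaCl, BSA, Tween 20, TCEP. Compounds preincubated 2 h at 37 deg C, then glutathione donor/nickel acceptor beads added for 1 h at 37 deg C in dark.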
IL1B secr inh: inflammasome signaling inhibition, IL-1 beta readout | 4.7% of 360,000 active | THP-1 LPS/ATP IL-1B secretion, AlphaLISA, 16 h; stronger effect = lower value | activity change, % at 57.5 µM; in the data active means activity change below about -50%; inconclusive means mostly about -30% to -49%
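THP-1 cells pretreated 1 hr with compounds (up to 57.5 uM final), then stimulated with LPS (250 ng/mL final) plus ATP (1.25 mM final); secreted IL-1B measured by AlphaLISA after 16 hr, decreased signal indicating inhibition.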
Large screens that a line does not name were inactive. Unless noted, the call rests on the fitted dose curve; in most records, active means well fitted curve in the direction sought with a large enough effect; inconclusive means small, poorly fitted or top-dose-only effect, or another doubt; inactive means no such curve, though single readings can be large; an effect the other way counts as inactive or inconclusive.

COc1ccc(N2CCn3c2nc2c3c(=O)n(CCN3CCOCC3)c(=O)n2C)cc1	none (no result: TDP1 cell noCPT, TDP1 cell CPT, Six1-Eya2 blk, CtBP-E1A blk, IL1B secr inh)
COc1ncccc1C(=O)NC1CCCc2c1cnn2-c1ccc(C)c(C)c1 (stereo not drawn)	TDP1 cell noCPT 16µM, TDP1 cell CPT 16µM (no result: CtBP-E1A blk)
O=C(NC1CCCc2c1cnn2-c1ccccc1F)c1ccccc1N1CCOCC1 (stereo not drawn)	TDP1 cell noCPT 13µM, TDP1 cell CPT 16µM, IL1B secr inh inconclusive
CC(=O)N1CC2(CC(=O)OC(C)C)CN(C(C)=O)CC(CC(=O)OC(C)C)(C1)C2=O	none
O=C(Oc1ccccc1)N1CCC2(CC1)CCN(c1ncccn1)CC2	TDP1 cell noCPT inconclusive (no result: TDP1 inh, Six1-Eya2 blk, CtBP-E1A blk, IL1B secr inh)
COc1ccc(N2CCN(C(=O)C3CCN(S(=O)(=O)N4CCOCC4)CC3)CC2)cc1	TDP1 cell noCPT 13µM, TDP1 cell CPT inconclusive
Cc1nn(-c2ccccc2)c2c1N(CCCC(=O)NCc1ccc(OC(C)C)cc1)C(=O)CS2	TDP1 cell noCPT 7.31µM, TDP1 cell CPT 14.6µM (no result: Six1-Eya2 blk, CtBP-E1A blk, IL1B secr inh)
COc1ccc(NC(=O)C2=C(C)Nc3nc(SCc4ccccc4C)nn3C2c2cc(OC)c(O)c(OC)c2)cc1 (stereo not drawn)	none (no result: Six1-Eya2 blk, CtBP-E1A blk, IL1B secr inh)
O=C(Nc1ccccc1)c1nc[nH]c1C(=O)NCCN(CCNC(=O)c1[nH]cnc1C(=O)Nc1ccccc1)CCNC(=O)c1[nH]cnc1C(=O)Nc1ccccc1	TDP1 cell noCPT 23µM, TDP1 cell CPT inconclusive
O=C(Nc1ccc(F)c(Cl)c1)c1cc(C2CCCN(S(=O)(=O)c3cccc4cccnc34)C2)on1 (stereo not drawn)	TDP1 cell noCPT 26µM, TDP1 cell CPT inconclusive (no result: TDP1 inh)
COCCOC(=O)c1[nH]c2c(c1C)C(=O)C(C(=O)OC)C(C)C2 (stereo not drawn)	none
Fc1ccc(Nc2nc(N3CCOCC3)c3ccccc3n2)cc1	TDP1 cell noCPT 23µM, TDP1 cell CPT inconclusive, IL1B secr inh -78
Cc1ccc(COC(=O)c2[nH]c3c(c2C)C(=O)CC(c2ccc(N(C)C)cc2)C3)cc1 (stereo not drawn)	none (no result: Six1-Eya2 blk, CtBP-E1A blk, IL1B secr inh)
C[C@H]1CN([C@@H](C)CO)C(=O)c2cccc(NS(=O)(=O)c3ccc(Cl)cc3)c2O[C@@H]1CN(C)CC1CCCCC1	TDP1 cell noCPT inconclusive, TDP1 cell CPT inconclusive
O=C1c2ccccc2C(=O)c2c1ccc(O)c2O	Six1-Eya2 blk -65, CtBP-E1A blk inconclusive
O=C(NCC(c1cccs1)N1CCOCC1)c1cc(S(=O)(=O)N2CCOCC2)c(Cl)cc1Cl (stereo not drawn)	none
COc1ccccc1NC(=O)c1cc2c(C)nn(-c3ccccc3)c2s1	TDP1 cell noCPT 23µM, TDP1 cell CPT inconclusive (no result: TDP1 inh, Six1-Eya2 blk, CtBP-E1A blk, IL1B secr inh)
Cc1ccc(F)cc1C(=O)N1CCCC(C)(C(=O)NS(=O)(=O)C2CC2)C1 (stereo not drawn)	TDP1 cell noCPT 2.6µM, TDP1 cell CPT inconclusive (no result: TDP1 inh)
CCc1noc(C)c1C(=O)NC1CCCc2c1cnn2-c1cc(C)cc(C)c1 (stereo not drawn)	TDP1 cell CPT inconclusive
CCOc1ccc(N(CC(=O)NC(C(C)C)C(C)C)S(=O)(=O)c2ccc(OC)c(OC)c2)cc1	TDP1 cell noCPT 23µM, TDP1 cell CPT inconclusive (no result: CtBP-E1A blk)
COc1ccc(N(CC(=O)NCCC2=CCCCC2)S(=O)(=O)c2ccccc2)cc1	TDP1 cell noCPT inconclusive, TDP1 cell CPT inconclusive, IL1B secr inh inconclusive
Cc1ccc(NC(=O)c2ncn(CCCNCCCN3CCCC3=O)n2)cc1C	TDP1 cell CPT inconclusive (no result: TDP1 inh)
CCC1=Nc2cc(C(=O)NCC3CCCO3)ccc2Sc2ccc(Br)cc21 (stereo not drawn)	TDP1 cell noCPT 3.3µM, TDP1 cell CPT 3.7µM
O=C(Nc1cccc(F)c1)C1CCCN(S(=O)(=O)c2cccc3cccnc23)C1 (stereo not drawn)	TDP1 cell noCPT 23µM, TDP1 cell CPT 18µM
CCCCCC(=O)Nc1nc(C)c(-c2csc(Nc3cc(Cl)ccc3C)n2)s1	TDP1 cell noCPT 18µM, TDP1 cell CPT inconclusive (no result: CtBP-E1A blk)
CCc1ccc(NC(=O)C2CC(=O)Nc3ncnn32)cc1 (stereo not drawn)	none
COc1ccc(S(=O)(=O)N(CC(=O)N2CCN(c3ccccc3)CC2)c2ccccc2)cc1	TDP1 cell noCPT inconclusive
COc1ccc(-c2cc(C(=O)NCc3ccccc3)no2)cc1OC	none
COc1ccc(C=NNC(=O)NN=Cc2ccc(OC)c(OC)c2)cc1OC	TDP1 cell noCPT 21µM, TDP1 cell CPT inconclusive, IL1B secr inh inconclusive (no result: TDP1 inh)
O=C(CSc1nc2ccccc2c(=O)n1-c1ccccc1)N1CCc2ccccc2C1	TDP1 cell noCPT 16µM, TDP1 cell CPT 26µM
Cc1ccc(NC(=O)CNCc2ccc(Cl)cc2Cl)cc1S(=O)(=O)N(C)C	TDP1 cell noCPT 18.4µM, TDP1 cell CPT inconclusive
COc1cc(OC)cc(C(=O)N2CC(=O)Nc3ccccc32)c1	TDP1 cell noCPT 1.3µM, TDP1 cell CPT 1.46µM
COc1ccc(C(=O)N2CCCC(C)(C(=O)NS(=O)(=O)C3CC3)C2)c(OC)c1 (stereo not drawn)	TDP1 cell noCPT 3.7µM, TDP1 cell CPT 2.1µM (no result: TDP1 inh)
Cc1ccc(Cl)cc1N1CCN(C(=O)CCNS(=O)(=O)c2ccc3c(c2)CCN3C(=O)C2CC2)CC1	TDP1 cell noCPT 23.1µM, TDP1 cell CPT 8.2µM (no result: Six1-Eya2 blk, CtBP-E1A blk, IL1B secr inh)
COc1cc(CN2CC(=O)N(c3ccccc3Cl)C2=S)cc(OC)c1OC	TDP1 cell noCPT inconclusive, TDP1 cell CPT 18µM (no result: TDP1 inh)
CCOc1ccc(N(CC(=O)NCCOc2ccc(C)cc2)S(=O)(=O)c2ccccc2)cc1	TDP1 cell noCPT inconclusive, TDP1 cell CPT inconclusive
Fc1ccccc1CNc1cc(Cl)cc(Cl)c1	TDP1 cell CPT inconclusive
COc1ccc(/C=C/C(=O)c2ccccn2)cc1	TDP1 cell noCPT inconclusive, TDP1 cell CPT 21µM, IL1B secr inh inconclusive
CC(C)C(C(=O)Nc1ccc2c(c1)OCO2)N1C(=O)c2ccccc2C1=O (stereo not drawn)	none
O=C1COc2ccc(C(=O)COC(=O)c3cc(S(=O)(=O)N4CCOCC4)ccc3F)cc2N1	IL1B secr inh -70
COc1ccc(C(=O)Nc2ccc(Cl)cc2C(=O)NCCO)cc1	IL1B secr inh inconclusive
CC1(C(=O)O)CCC(C(=O)Nc2ccccc2O)C1(C)C (stereo not drawn)	none
COc1ccc(N(C(=O)COc2ccc(Br)cc2)S(=O)(=O)c2ccc(C)cc2)cc1	TDP1 cell noCPT 21µM, TDP1 cell CPT inconclusive (no result: Six1-Eya2 blk, CtBP-E1A blk, IL1B secr inh)
CC1(C)Oc2ccc3ccc(=O)oc3c2/C(=C/NNC(N)=O)C1=O	TDP1 cell noCPT inconclusive (no result: TDP1 inh, CtBP-E1A blk)
CC1(CCc2ccccc2)NC(=O)N(CC(=O)Nc2ccccc2)C1=O (stereo not drawn)	TDP1 cell CPT inconclusive (no result: TDP1 inh)
